± gives the standard deviation of the averaged measurements.
System: AmpC beta-lactamase (E. coli)
Assay: AmpC inhibition relative to DMSO; higher = more inhibition
Method: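 Aggregation counter-screen: inhibition of E. coli AmpC beta-lactamase (5 nM, nitrocefin substrate, 50 mM sodium phosphate pH 7.0, RT, 5 min) by KAT inhibitors at 4, 11, 33 and 100 uM, with or without 0.01% Triton X-100. Percent inhibition is relative to DMSO controls. Four technical replicates.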

[1] = 4 µM, detergent: 0.01% Triton X-100
[2] = 11 µM, detergent: 0.01% Triton X-100
[3] = 33 µM, detergent: 0.01% Triton X-100
[4] = 100 µM, detergent: 0.01% Triton X-100
[5] = 100 µM, detergent: no detergent

Structure (SMILES)	AmpC inhibition [1]	AmpC inhibition (4 µM, detergent: no detergent)	AmpC inhibition [2]	AmpC inhibition (11 µM, detergent: no detergent)	AmpC inhibition [3]	AmpC inhibition (33 µM, detergent: no detergent)	AmpC inhibition [4]	AmpC inhibition [5]
CC(=O)c1c(O)c(C)c(O)c(Cc2c(O)c3c(c(C(=O)C=Cc4ccccc4)c2O)OC(C)(C)C=C3)c1O	0.746 ± 2.2%	3.59 ± 4.4%	5.76 ± 7.3%	41 ± 3.5%	-0.691 ± 4%	73.8 ± 1.6%	7.83 ± 5.4%	82.1 ± 1.2%
O=C(/C(C(N1CC2=CC=CC=C2)=O)=C/C3=C(C)C=C(O)C=C3C)N(CC4=CC=CC=C4)C1=O	4.49 ± 6.9%	2.08 ± 1.8%	3.45 ± 13%	29.6 ± 8.8%	10.9 ± 3.2%	65.9 ± 6.2%	14.8 ± 0.9%	84.9 ± 8.3%
Cc1cc2c(C(C)C)c(O)c(O)c(C=O)c2c(O)c1-c1c(C)cc2c(C(C)C)c(O)c(O)c(C=O)c2c1O	-0.343 ± 1.1%	0.793 ± 12%	4.76 ± 2.2%	-3.81 ± 3.7%	-3 ± 5.7%	-7.04 ± 18%	6.4 ± 5.5%	32.1 ± 2.7%

— the supplement of paper PMC10011410
